The values below come from PubChem BioAssay AID602330 (Sanford-Burnham Center for Chemical Genomics, 2012).

Hit rate of the full screen: of about 1,900 compounds, about 85 (4%) were called active. Only a sample is shown. A number with no mark means an inactive call. No stated cut-off is given here; in the data, active means inhibition above about 40%; inactive means the rest.

Sequence of 72 kDa type IV collagenase (Homo sapiens) (P08253 whole entry, looked up): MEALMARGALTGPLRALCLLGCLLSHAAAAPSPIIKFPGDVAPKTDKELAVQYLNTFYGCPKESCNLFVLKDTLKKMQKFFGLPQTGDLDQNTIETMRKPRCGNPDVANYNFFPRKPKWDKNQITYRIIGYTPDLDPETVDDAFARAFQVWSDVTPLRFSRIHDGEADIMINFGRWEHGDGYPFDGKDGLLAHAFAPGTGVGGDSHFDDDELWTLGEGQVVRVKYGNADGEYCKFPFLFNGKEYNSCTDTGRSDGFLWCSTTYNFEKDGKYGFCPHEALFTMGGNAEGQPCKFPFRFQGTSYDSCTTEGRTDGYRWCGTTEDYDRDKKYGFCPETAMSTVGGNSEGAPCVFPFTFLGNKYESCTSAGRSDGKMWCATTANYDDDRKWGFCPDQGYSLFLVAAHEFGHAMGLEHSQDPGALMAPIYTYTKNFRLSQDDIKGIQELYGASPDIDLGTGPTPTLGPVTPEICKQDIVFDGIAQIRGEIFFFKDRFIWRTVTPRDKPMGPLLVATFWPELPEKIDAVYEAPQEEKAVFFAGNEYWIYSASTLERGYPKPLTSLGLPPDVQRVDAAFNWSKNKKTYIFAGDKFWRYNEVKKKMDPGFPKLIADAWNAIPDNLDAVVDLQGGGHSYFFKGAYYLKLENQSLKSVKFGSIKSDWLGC

The experiment concerns the target 72 kDa type IV collagenase (Homo sapiens) (UniProt P08253). Nature of the experiment: MMP-2 enzyme inhibition, confirmation, counter-screen for RPN11 inhibitor project, biochemical, fluorescence, single concentration (AID 602330).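 Further: human MMP-2 activated beforehand with APMA.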 The settings on record: recombinant MMP-2, FRET peptide cleavage fluorescence; at 20 µM; hits give high values.
For `COC(=O)c1ccc(OCC(=O)NC(C)(C)C)cc1`, the inhibition is 6.02%.

Take `C=CC1=C(C(=O)O)N2C(=O)[C@@H](NC(=O)/C(=N/OCC(=O)O)c3csc(N)n3)[C@H]2SC1`: the inhibition is 35.4%.

With `CN(C)CCOC1c2ccccc2-c2ccccc21`, the inhibition is -31.6%.

Turning to `COc1ccc(NC(=O)Cn2c(-c3ccc(OC)cc3)cn(-c3ccc(C)cc3)c2=O)cc1`, the inhibition was -12.7%.

With `Cc1cccc(OCc2nnc(SCc3nc4cc(C(F)(F)F)ccc4c(=O)[nH]3)o2)c1`, the inhibition was 18.2%.

Consider `CC(=O)Nc1ccccc1Sc1ccc2c3c(cccc13)C(=O)N(c1ccc(C)cc1)C2=O`, for which the inhibition was -23%.

On to `Cc1cc(/C=N/Nc2ccc([N+](=O)[O-])cn2)c(C)n1-c1cccc(C(=O)O)c1`, for which the inhibition was -54.4%.

Regarding `C=CC[n+]1c(-c2ccc(C)cc2)csc1NNC(=O)Nc1ccccc1`, the inhibition is 26%.

Regarding `CC(=O)c1sc(N/N=C/c2ccc(C(C)C)cc2)nc1C`, the inhibition was 20.1%.

Take `Cc1c(NC(=O)CSc2cccc3cccnc23)c(=O)n(-c2ccccc2)n1C`: the inhibition is -0.79%.

Turning to `CC(C)CC1C(=O)N(Cc2cn(Cc3ccco3)nn2)CCS(=O)(=O)N1Cc1ccc(-c2ccc(Cl)c(Cl)c2)cc1` (configuration not stated), the inhibition was -38.5%.

In the case of `CCCS(=O)(=O)N1CCCC(C(=O)NCc2ccco2)C1` (configuration not stated), the inhibition is -7.67%.

Take `CCOc1cc(/C=C2\SC(N3CCCCC3)=NC2=O)ccc1O`: the inhibition was -18.1%.

In the case of `O=C1NC(=O)C2C1C(c1ccc([N+](=O)[O-])cc1)=NN2Cc1ccccc1` (configuration not stated), the inhibition was -11.1%.

Regarding `C=CCn1c(=S)[nH]c2scc(-c3ccco3)c2c1=O`, the inhibition was 40.5% (active).

Regarding `COc1cccc(-c2nn(-c3ccccc3)cc2/C=C(\C#N)C(=O)NCCCn2ccnc2)c1`, the inhibition is -13.9%.

Consider `CN=c1scc(-c2cc(OC)ccc2OC)n1/N=C/c1c(C)[nH]c2ccccc12`, for which the inhibition was 22.9%.

In the case of `CCN1CCCC1CNC(=O)c1cc2c(=O)n(C)c3ccccc3c2n1C` (configuration not stated), the inhibition is 5.3%.

Turning to `CC(C)(C)NC(=O)CSC(=Nc1ccccc1F)NC#N`, the inhibition is -28.4%.

As to `CCOc1ccc(-n2c(O)c(/C=N/c3ccnn3Cc3ccncc3)c3ccccc3c2=O)cc1`, the inhibition was 1.46%.

With `Cc1ccc(NC(=O)c2c(NC(=O)CCC(=O)O)sc3c2CCCCC3)cc1`, the inhibition was 20.7%.

Turning to `COc1ccc(-n2c(SCC(=O)Nc3sc4c(c3C#N)CCCC4)nnc2-c2ccc(O)cc2)cc1`, the inhibition was -2.87%.

As usually defined, the inhibition is the relative decrease from the control value, in per cent.
